In experiment [1] the target is T1, Serine/threonine-protein kinase BRSK1 (Homo sapiens) (UniProt Q8TDC3).
T1 sequence (whole entry): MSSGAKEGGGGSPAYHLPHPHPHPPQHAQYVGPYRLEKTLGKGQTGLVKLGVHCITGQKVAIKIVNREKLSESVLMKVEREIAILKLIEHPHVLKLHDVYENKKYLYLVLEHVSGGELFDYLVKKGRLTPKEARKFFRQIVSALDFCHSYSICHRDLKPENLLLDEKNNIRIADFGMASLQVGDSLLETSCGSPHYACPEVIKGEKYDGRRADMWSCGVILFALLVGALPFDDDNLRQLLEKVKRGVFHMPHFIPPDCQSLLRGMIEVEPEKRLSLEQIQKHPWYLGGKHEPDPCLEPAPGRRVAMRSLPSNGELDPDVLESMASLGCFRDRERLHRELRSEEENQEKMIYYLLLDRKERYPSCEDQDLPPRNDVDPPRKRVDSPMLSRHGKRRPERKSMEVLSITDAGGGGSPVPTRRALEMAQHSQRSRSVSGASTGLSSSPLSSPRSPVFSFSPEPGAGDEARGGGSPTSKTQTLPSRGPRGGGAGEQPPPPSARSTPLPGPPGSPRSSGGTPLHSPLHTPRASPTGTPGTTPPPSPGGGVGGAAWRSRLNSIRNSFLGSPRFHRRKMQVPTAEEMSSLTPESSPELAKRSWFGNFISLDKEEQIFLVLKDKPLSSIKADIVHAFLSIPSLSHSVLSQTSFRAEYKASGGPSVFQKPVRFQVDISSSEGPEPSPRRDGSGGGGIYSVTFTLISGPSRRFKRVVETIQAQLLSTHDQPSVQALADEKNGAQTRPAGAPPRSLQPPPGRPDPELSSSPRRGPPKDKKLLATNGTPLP
Particulars: at 1 µM.

Experiment [2] deals with T1, Serine/threonine-protein kinase BRSK1 (Homo sapiens). Particulars: at 10 µM.
The target in experiment [3] is T2, Serine/threonine-protein kinase BRSK2 (Homo sapiens) (UniProt Q8IWQ3).
T2 sequence (whole entry): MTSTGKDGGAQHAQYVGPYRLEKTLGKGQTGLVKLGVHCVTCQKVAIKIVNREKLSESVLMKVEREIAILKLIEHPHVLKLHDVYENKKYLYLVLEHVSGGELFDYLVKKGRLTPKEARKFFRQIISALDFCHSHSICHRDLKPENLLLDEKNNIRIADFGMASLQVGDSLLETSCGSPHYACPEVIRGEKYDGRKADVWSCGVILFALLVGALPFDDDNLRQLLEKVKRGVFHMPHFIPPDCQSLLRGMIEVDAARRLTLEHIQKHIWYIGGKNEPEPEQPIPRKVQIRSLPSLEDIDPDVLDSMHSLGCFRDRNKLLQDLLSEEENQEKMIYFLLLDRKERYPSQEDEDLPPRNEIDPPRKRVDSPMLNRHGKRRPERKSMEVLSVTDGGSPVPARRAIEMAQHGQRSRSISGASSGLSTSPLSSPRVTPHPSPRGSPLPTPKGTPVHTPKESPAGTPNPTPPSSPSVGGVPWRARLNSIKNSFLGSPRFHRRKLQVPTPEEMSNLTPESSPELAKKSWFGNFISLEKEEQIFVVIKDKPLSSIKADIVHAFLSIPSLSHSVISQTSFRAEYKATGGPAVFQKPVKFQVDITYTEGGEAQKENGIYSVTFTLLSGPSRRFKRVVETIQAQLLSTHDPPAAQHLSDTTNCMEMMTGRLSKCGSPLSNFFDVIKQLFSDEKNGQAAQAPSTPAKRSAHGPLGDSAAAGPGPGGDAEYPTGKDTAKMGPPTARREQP
The following applies: at 1 µM.

Experiment [4] concerns the target T2, Serine/threonine-protein kinase BRSK2 (Homo sapiens). The following applies: at 10 µM.
The target in experiment [5] is T3, Cyclin-dependent kinase 1/cyclin B1 (Homo sapiens) (UniProt P06493+P14635). The following applies: at 1 µM.
The target of experiment [6] is T3, Cyclin-dependent kinase 1/cyclin B1 (Homo sapiens). Particulars: at 10 µM.
Experiment [7] addresses T4, Cyclin-dependent kinase 2/cyclin A (Homo sapiens) (UniProt P24941+P20248+P78396). Particulars: at 1 µM.
The target in experiment [8] is T4, Cyclin-dependent kinase 2/cyclin A (Homo sapiens). Particulars: at 10 µM.
The target in experiment [9] is T5, Cyclin-dependent kinase 2/cyclin E (Homo sapiens) (UniProt P24864+P24941+O96020). The following applies: at 1 µM.
For experiment [10], the target named is T5, Cyclin-dependent kinase 2/cyclin E (Homo sapiens). The following applies: at 10 µM.

Consider 18 molecules from ChEMBL document CHEMBL2218924, “A broad activity screen in support of a chemogenomic map for kinase signalling research and drug discovery” (Biochem J, 2013).

Structures are written as SMILES.

T3 sequence (P06493 whole entry, looked up): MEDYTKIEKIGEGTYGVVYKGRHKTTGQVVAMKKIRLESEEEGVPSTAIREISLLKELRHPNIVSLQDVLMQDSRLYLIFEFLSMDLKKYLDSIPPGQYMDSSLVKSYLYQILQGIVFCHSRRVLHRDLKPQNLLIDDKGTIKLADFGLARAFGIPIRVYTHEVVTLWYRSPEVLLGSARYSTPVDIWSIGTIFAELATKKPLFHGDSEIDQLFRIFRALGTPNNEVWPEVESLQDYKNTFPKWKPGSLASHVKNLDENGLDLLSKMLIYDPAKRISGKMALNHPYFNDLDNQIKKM
T3 sequence (P14635 whole entry, looked up): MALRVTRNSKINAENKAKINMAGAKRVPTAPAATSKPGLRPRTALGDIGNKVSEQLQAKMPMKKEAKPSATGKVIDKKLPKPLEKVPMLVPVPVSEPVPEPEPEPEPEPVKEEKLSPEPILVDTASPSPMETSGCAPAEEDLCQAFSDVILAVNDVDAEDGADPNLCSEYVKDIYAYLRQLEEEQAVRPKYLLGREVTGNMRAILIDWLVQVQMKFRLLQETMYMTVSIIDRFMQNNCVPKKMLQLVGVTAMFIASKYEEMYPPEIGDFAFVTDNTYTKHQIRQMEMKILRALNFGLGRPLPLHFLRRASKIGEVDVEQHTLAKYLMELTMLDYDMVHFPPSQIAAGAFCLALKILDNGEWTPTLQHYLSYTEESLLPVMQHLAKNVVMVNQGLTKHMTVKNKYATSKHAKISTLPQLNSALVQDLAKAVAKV

As a reminder, the residual activity is the signal under treatment as a percentage of the control signal. Regarding `Oc1c2ccccc2c2c3c(cccc13)N=N2`, the residual activity in experiment [1] came out at 38%; in experiment [2] it was 29%; in [3] it was 64%; in experiment [4] it was 9%; in experiment [5], 52%; in experiment [6] it was 35%. The residual activity in [7] was 59%; in experiment [8], 36%; in experiment [9], 8%; in [10], 3%.
For the molecule `CN(C)c1ccc(/C=C2\C(=O)Nc3ccccc32)cc1`, the residual activity in experiment [1] was found to be 83%; in experiment [2], 69%; in [3], 90%; in experiment [4], 61%; in [5] it was 97%; in [6], 112%. Also, the residual activity in experiment [7] was found to be 111%; in [8] it was 91%; in experiment [9], 111%; in experiment [10], 103%.
Turning to `CNc1cc2c(Nc3cccc(Br)c3)ncnc2cn1`, the residual activity in experiment [1] is 34%; in [2] it was 8%; in experiment [4] it was 26%; in experiment [5], 111%; in experiment [6], 99%; in experiment [7], 123%. For the same molecule, the residual activity in [8] was 94%; in [9], 105%; in experiment [10], 107%.
Regarding `O=C(Nc1cccc(Nc2cc(Nc3cccc(C(F)(F)F)c3)ncn2)c1)C1CC1`, the residual activity in experiment [1] amounted to 67%; in experiment [2], 29%; in experiment [3], 83%; in experiment [4] it was 47%; in [5] it was 92%; in [6], 89%. Moreover, the residual activity amounted to 120% in experiment [7], 71% in experiment [8], 99% in experiment [9] and 76% in [10].
`c1ccc(-c2n[nH]c3c2oc2ccccc23)cc1`: the residual activity in [3] turned out to be 114%; in experiment [4] it was 73%; in experiment [5], 94%; in experiment [6], 75%; in [7] it was 128%; in [8], 64%. In addition, the residual activity in experiment [10] was 60%.
Regarding `CO[C@H]1C[C@@H]2CC[C@@H](C)[C@@](O)(O2)C(=O)C(=O)N2CCCC[C@H]2C(=O)O[C@H]([C@H](C)C[C@@H]2CC[C@@H](O)[C@H](OC)C2)CC(=O)[C@H](C)/C=C(\C)[C@@H](O)[C@@H](OC)C(=O)[C@H](C)C[C@H](C)/C=C/C=C/C=C/1C`, the residual activity in [1] came out at 70%; in experiment [2], 68%; in experiment [3] it was 97%; in [4], 139%; in [5] it was 120%; in experiment [6] it was 108%. Moreover, the residual activity in experiment [7] is 129%; in experiment [8], 113%; in experiment [9], 105%; in [10] it was 96%.
Consider `C[C@@H](N)[C@H]1CC[C@H](C(=O)Nc2ccncc2)CC1`, for which the residual activity in experiment [1] was 106%; in experiment [2], 107%; in experiment [3], 123%; in [4] it was 82%; in experiment [6], 85%.
`N#CC(C#N)=C(N)/C(C#N)=C/c1ccc(O)cc1`: the residual activity in [7] is 124%; in experiment [8] it was 88%.
Turning to `COc1cc2ncnc(N3CCN(C(=O)Nc4ccc(Oc5ccccc5)cc4)CC3)c2cc1OC`, the residual activity stood at 79% in experiment [1]; 91% in [2]; 113% in [3]; 126% in [4]; 119% in experiment [5]; 109% in experiment [6]. For the same molecule, the residual activity in experiment [7] is 117%; in [8], 92%; in [9] it was 98%; in [10], 96%.
Regarding `N#CCCc1ccc2c(c1)-c1[nH]c3ccc([N+](=O)[O-])cc3c1CC(=O)N2`, the residual activity in experiment [3] turned out to be 39%; in experiment [4], 13%; in experiment [5] it was 3%; in experiment [6] it was 0%; in experiment [7], 0%; in experiment [8] it was 1%. Besides, the residual activity in experiment [9] was 1%; in experiment [10] it was -2%.
Regarding `NC(=O)c1ccc2[nH]c(-c3ccc(Oc4ccc(Cl)cc4)cc3)nc2c1`, the residual activity stood at 83% in [1]; 81% in [2]; 116% in experiment [3]; 88% in experiment [4]; 93% in experiment [5]; 56% in experiment [6]. For the same molecule, the residual activity was determined as 82% in experiment [7], 83% in experiment [8], 91% in [9] and 87% in experiment [10].
Turning to `CC#CC(=O)Nc1cc2c(Nc3ccc(F)c(Cl)c3)ncnc2cn1`, the residual activity worked out at 87% in experiment [1]; 81% in experiment [2]; 94% in [3]; 100% in [4]; 107% in experiment [5]; 94% in experiment [6]. The residual activity stood at 126% in experiment [7], 85% in experiment [8] and 94% in experiment [10].
For the molecule `Cc1cccc(-c2[nH]c(C(C)(C)C)nc2-c2ccc3c(c2)OCO3)n1`, the residual activity in [1] is 97%; in experiment [2] it was 106%; in experiment [7], 133%; in [8], 103%; in [10], 98%.
Turning to `N#C/C(=C(\N)Sc1ccc(N)cc1)c1ccccc1C(F)(F)F`, the residual activity in experiment [1] is 85%; in experiment [2], 74%; in [3], 105%; in [4] it was 103%; in experiment [5] it was 104%; in experiment [6], 96%. The residual activity in [7] was 86%; in experiment [9], 97%; in experiment [10], 102%.
For the molecule `CC[n+]1c(/C=C/N(C)c2ccccc2)n(-c2ccccc2)c2ccc(-c3nc4ccccc4s3)cc21`, the residual activity in [1] is 59%; in experiment [2], 68%; in experiment [3], 111%; in [4] it was 129%; in experiment [5] it was 111%; in experiment [6], 91%. For the same molecule, the residual activity worked out at 146% in [7], 85% in experiment [8], 101% in experiment [9] and 89% in experiment [10].
Regarding `Oc1ccc(-c2nc(-c3ccc(F)cc3)c(-c3ccncc3)[nH]2)cc1`, the residual activity in experiment [1] stood at 102%; in experiment [2], 63%; in experiment [3] it was 124%; in [4] it was 90%; in experiment [5], 101%; in experiment [6], 92%. For the same molecule, the residual activity in experiment [7] was 95%; in experiment [8], 88%; in experiment [9], 108%; in [10], 91%.
With `COc1cccc(-c2cc(=O)c3ccccc3o2)c1N`, the residual activity is 101% in experiment [1]; 103% in experiment [2]; 123% in [3]; 98% in experiment [4]; 99% in experiment [5]; 99% in experiment [6]. The residual activity in [7] was found to be 93%; in experiment [8], 10%; in [9], 96%; in experiment [10], 85%.
Turning to `COc1ccc(CNc2nc(N(CCO)CCO)nc3c2ncn3C(C)C)cc1`, the residual activity in experiment [1] worked out at 91%; in experiment [2], 92%; in experiment [3] it was 114%; in experiment [4], 99%; in experiment [5], 81%; in experiment [6] it was 26%. The residual activity in experiment [7] stood at 24%; in experiment [8], 3%; in experiment [9] it was 18%; in experiment [10] it was 0%.
